Bioassay records: PubChem BioAssay, National Center for Advancing Translational Sciences (NCATS)
In the library only some 18% were active in any assay of this set; here they are far more common.
IL-1B inflam inh: inhibitors of inflammasome signaling (IL-1 beta secretion); 360,000 compounds, 4.7% hits; AID 743279; THP-1 LPS/ATP IL-1B secretion, AlphaLISA, 16 h; hits give low values; activity change, % at 57.5 µM; in the data active = activity change below about -50%; inconclusive = mostly about -30% to -49%
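THP-1 cells pretreated 1 hr with compounds (up to 57.5 uM final), then stimulated with LPS (250 ng/mL final) plus ATP (1.25 mM final); secreted IL-1B measured by AlphaLISA after 16 hr, decreased signal indicating inhibition.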
Six1-Eya2 inh: inhibitors of human Six1/Eya2 interaction. AID 651725. AlphaScreen GST-Six1/His-Eya2 binding, biochemical; hits give low values. Q15475+O00167. 360,000 compounds, 0.56% hits. activity change, % (test concentration not listed); in the data active = activity change below about -65%; inconclusive = mostly about -30% to -63%
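Homogeneous AlphaScreen proximity assay pairing GST-Six1 with His-tagged Eya2 (added as 5X mix: 250 nM and 500 nM) in 50 mM Tris pH 8.0, 300 mM NaCl, 1 mM TCEP. Glutathione donor and nickel acceptor beads; 1 h, 37 °C, dark.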
TDP1 block: blocks human tyrosyl-DNA phosphodiesterase 1; Q9NUW8; recombinant TDP1, AlphaScreen DNA substrate cleavage; Potency, µM (series often up to 130 µM), usual class: inhibitors; 350,000 compounds, 0.28% hits; also: nearly all actives have a fitted effect of over 40% in size
Target sequence (Q9NUW8 whole entry, looked up): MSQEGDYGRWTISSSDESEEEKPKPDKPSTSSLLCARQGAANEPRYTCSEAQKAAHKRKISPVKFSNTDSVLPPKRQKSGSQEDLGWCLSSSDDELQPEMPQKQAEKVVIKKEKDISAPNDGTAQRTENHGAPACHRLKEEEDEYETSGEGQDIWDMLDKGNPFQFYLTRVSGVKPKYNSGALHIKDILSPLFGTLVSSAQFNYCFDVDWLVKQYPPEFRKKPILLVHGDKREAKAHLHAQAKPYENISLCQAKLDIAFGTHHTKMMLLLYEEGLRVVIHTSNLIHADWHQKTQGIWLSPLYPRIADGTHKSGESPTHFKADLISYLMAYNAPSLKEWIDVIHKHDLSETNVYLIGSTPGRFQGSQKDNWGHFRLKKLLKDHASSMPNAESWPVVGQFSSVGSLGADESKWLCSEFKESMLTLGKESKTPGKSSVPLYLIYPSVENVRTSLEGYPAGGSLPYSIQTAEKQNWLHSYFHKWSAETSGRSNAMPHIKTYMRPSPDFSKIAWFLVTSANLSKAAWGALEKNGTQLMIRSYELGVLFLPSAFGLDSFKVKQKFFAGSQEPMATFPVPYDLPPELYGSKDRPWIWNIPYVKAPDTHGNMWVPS
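Signal: AlphaScreen proximity between streptavidin donor and anti-FITC acceptor beads on intact substrate. Reaction: Tdp1 1 nM, substrate 15 nM final, 5 min RT after 15 min compound preincubation.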
DT40 TDP1 no CPT: qHTS for Inhibitors of human tyrosyl-DNA phosphodiesterase 1 (TDP1): qHTS in cells in absence of CPT; Potency, µM (titrated, usually from 46.2 µM), usual class: inhibitors; DT40 Tdp1-/- hTDP1 cells, no CPT, ATP luminescence, 48 h; 420,000 compounds, 15% hits; also: nearly all actives have a fitted effect of over 55% in size
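Stably hTDP1-transfected Tdp1-null chicken DT40 cells were treated with library compounds minus camptothecin and grown for at least 48 hr at 37 °C, after which cellular ATP was quantified by luminescence.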
TDP1 cell CPT: DT40-hTDP1 cell growth loss with CPT | chicken DT40 Tdp1-/-;hTDP1 cells + 20 nM CPT, ATP luminescence, 48 h | Potency, µM (doses to about 46.2 µM), hits mostly inhibitors | 420,000 compounds, 12% hits; also: nearly all actives have a fitted effect of over 55% in size
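Chicken DT40 Tdp1-/- cells complemented with human TDP1, 400 cells/well, exposed to compounds plus 20 nM camptothecin for at least 48 h at 37 C; viability read as ATP content by CellTiter-Glo luminescence.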
CtBP-E1A blk: CtBP/E1A binding inhibition. 340,000 compounds, 0.49% hits. activity change, % (test concentration not listed). AlphaScreen GST-E1A/His-CtBP binding, 1536-well; hits give low values; in the data active = activity change below about -65%; inconclusive = mostly about -30% to -63%
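Steps: dispense buffer (Tris pH 8.0, NaCl 300 mM, TCEP 1 mM, BSA, Tween 20); add 5X protein mix (GST-E1A, His-CtBP, 125 nM each); pin 23 nL compound; 2 h at 37 °C, dark; add 5X beads (50 ug/mL); 1 h; read.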
A number is an active result; . = inactive; ? = inconclusive; / = no result given. Unless noted, calls follow the shape of the dose curve; as a rule, active = well fitted curve in the direction sought with a large enough effect; inconclusive = small, poorly fitted or top-dose-only effect, or another doubt; inactive = no such curve, though single readings can be large; an effect the other way counts as inactive or inconclusive.

SMILES | IL-1B inflam inh | Six1-Eya2 inh | TDP1 block | DT40 TDP1 no CPT | TDP1 cell CPT | CtBP-E1A blk
COC(=O)c1ccc([C@H]2Nc3ccc(S(=O)(=O)Nc4ccc(F)cc4)cc3[C@H]3C=CC[C@H]32)cc1 | / | / | / | 3.3µM | 3.7µM | /
O=C(Nc1cccc(-c2nc3ccccc3[nH]2)c1)c1cccc(NC(=O)c2ccco2)c1 | -95 | . | . | 18µM | 16µM | .
CCOC1=C2CN(S(=O)(=O)c3ccc(C)cc3)C(c3cccc(Cl)c3)CC2N(S(=O)(=O)c2ccc(Cl)cc2)C(c2ccccc2)C1 (configuration not stated) | . | . | / | ? | ? | .
COc1ccccc1N(C)S(=O)(=O)c1ccc(C(=O)Nc2ncc(C)s2)cc1 | . | . | . | ? | ? | .
CC(C)(C)NC(=O)c1oc2ccccc2c1NC(=O)c1ccccc1F | / | / | . | ? | ? | /
CC(C)(C)c1ccc(C(=O)NC(=S)NNC(=O)c2cccs2)cc1 | . | . | . | 13µM | 23µM | .
CC1CN(C(=O)/C=C/c2ccc(SC(F)F)cc2)CC(C)O1 (configuration not stated) | . | . | / | 13µM | ? | .
CCCC(C)C(=O)Nc1ccc(S(=O)(=O)N2CCCC2)cc1 (configuration not stated) | . | . | / | . | . | .
COc1cccc(C(=O)C2CCCN(Cc3cn(C)nc3-c3ccccc3)C2)c1 (configuration not stated) | . | . | / | ? | 23.1µM | .
COc1cc(OC)c(NS(=O)(=O)c2c(C)nc3sc(C)cn3c2=O)cc1Cl | / | / | . | 14.6µM | ? | /
COc1ccc(CCNC(=O)CC(=O)N/N=C/c2ccc(Br)cc2)cc1OC | . | . | / | . | . | .
CCCCCCCCCCCC[n+]1ccc(C)c2ccccc21 | / | / | / | 2µM | 2µM | /
Cc1ccccc1Nc1nc(N)nc(COC(=O)[C@@H](NC(=O)c2ccccc2Cl)C(C)C)n1 | . | . | . | ? | ? | .
O=C1/C(=C\c2ccccc2)CN(C(=O)CCN2CCCCC2)C/C1=C/c1ccccc1 | -67 | . | / | 1.5µM | 1.3µM | .
O=C1NC[C@@H](c2ccccc2)OC(=O)[C@H](Cc2ccc(F)cc2)C/C=C\C[C@H]1CC(=O)N(CCO)Cc1ccccc1 | ? | . | . | 16.4µM | 20.6µM | .
Fc1ccc(C2CC(c3ccco3)=NN2c2ccccc2)cc1 (configuration not stated) | . | . | . | . | . | .
Cc1cccc(N(C)c2nc3ccc(C)cc3n3cnnc23)c1 | / | / | . | 16.4µM | ? | /
O=C1NC(c2ccco2)Nc2ccccc21 (configuration not stated) | . | . | . | . | . | .
CC(C)=C1C2CCC1C1C(=O)N(NC(=O)COc3ccc(Cl)c(C)c3)C(=O)C21 (configuration not stated) | -67.8 | . | . | . | . | .
Cc1cccc(N2CCN(C(=O)CSc3nc4ccccc4nc3N3CC(C)OC(C)C3)CC2)c1C (configuration not stated) | . | . | . | 4.1µM | 2.1µM | .
O=[N+]([O-])c1cc(C(F)(F)F)ccc1NCCc1c[nH]c2ccc(O)cc12 | . | ? | . | ? | ? | .
COc1ccc(CN2C3CCC2CC(NC(=O)c2cccc(F)c2)C3)cc1 (configuration not stated) | . | . | . | . | . | .
O=C1c2ccc(-c3ccc(Cl)c(C(F)(F)F)c3)cc2S(=O)(=O)c2cccc(C(=O)N3CCN(c4ccc(Cl)cn4)CC3)c21 | . | . | . | 13µM | ? | /
COc1cccc(C(NC(C)=O)c2nc(/C=C/c3ccccc3)cs2)c1 (configuration not stated) | . | . | / | ? | ? | .
COCCNC(=O)c1cccc2c(-c3cccc(C(N)=O)c3)coc12 | . | ? | / | ? | ? | ?
SMILES | IL-1B inflam inh | Six1-Eya2 inh | TDP1 block | DT40 TDP1 no CPT | TDP1 cell CPT | CtBP-E1A blk
CCOc1ccc(OCc2ccc(C(=O)NC(C)C)o2)cc1 | . | . | / | ? | ? | /
CCCn1c(C)cc(C(=O)COc2ncnc3sccc23)c1C | . | . | . | ? | ? | .
O=c1cc2nc(-c3ccccc3F)nc(SCc3ccc(Br)cc3)n2[nH]1 | / | / | . | 12µM | 18µM | /
Cc1nc(C)c(-c2ccc(SCC(=O)Nc3cccc(F)c3)nn2)s1 | . | . | . | 23µM | 16µM | .
Cc1cccc(S(=O)(=O)c2c(N)n(/N=C/c3ccccc3)c3nc4ccccc4nc23)c1 | . | . | . | ? | . | .
Cc1ccccc1OCCNc1cc(N2CCCCC2)ccc1[N+](=O)[O-] | . | ? | . | ? | 21µM | ?
Clc1cccc(CSc2ncnc3c2ncn3C2CCCCO2)c1 (configuration not stated) | . | . | / | 16µM | ? | .
